ssDAF12 agonist: S. stercoralis DAF-12 activation, primary screen; 370,000 compounds, 1% hits; AID 652126; HEK293 ssDAF-12/GRIP1 lit1-tk-luc reporter, luminescence; % of 3 µM dafachronic acid response; activation, % at 6.8 µM;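 active = activation above the mean over all tested compounds plus 3 SD, cut at about 0.9% in these data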
hcDAF-12 act: H. contortus DAF-12 activation, primary screen | HEK293 hcDAF-12 lit1-tk-luc reporter, luminescence; 0% DMSO, 100% Δ7-dafachronic acid | activation, % at 6.8 µM | 370,000 compounds, 1.4% hits | AID 652067;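 active = activation above the mean of all tested compounds plus 3 SD, cut at about 5.5% in these data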
hgDAF-12 ag: agonists of H. glycines DAF-12 nuclear receptor | 370,000 compounds, 1.8% hits | HEK293 GAL4-hgDAF12 UAS-luciferase reporter, agonist luminescence; normalized to butyrate control | AID 687014 | activation, % at 6.8 µM;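 active = activation above a cutoff set at the mean of all screened compounds plus 3 SD, cut at about 10% in these data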
APP 5'UTR act: activates APP 5'UTR luciferase reporter; AID 1276; 190,000 compounds, 1% hits; SH-SY5Y APP 5'UTR luciferase reporter, luminescence; zero percent = DMSO vehicle wells; activation, % at 2 µM;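 active = activation above a set limit, based on mean plus 3 SD of controls, cut at about 140% in these data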
NF-kB expr up: NF-kB expression increase, human neuronal cells. NF-kB reporter expression; hits give high values. fold change at 12.5 µM. 190,000 compounds, 1.6% hits; in the data active = fold change above about 3.3
LXRb hcDAF ctr: counter-screen for hcDAF-12 agonists: agonists of human LXR-beta; shares compounds with hcDAF-12 act; HEK293 Gal4-LXR tk-luc reporter, luminescence, 24 h; normalized: DMSO 0%, positive control 100%; activation, % at 6.8 µM; 3,400 tested, under 10 active; AID 743027;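 active = mean percent activation of the reporter above a cutoff set as the average over tested compounds plus their standard deviation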
Target sequence (P55055 whole entry, looked up, the tested form may be a part): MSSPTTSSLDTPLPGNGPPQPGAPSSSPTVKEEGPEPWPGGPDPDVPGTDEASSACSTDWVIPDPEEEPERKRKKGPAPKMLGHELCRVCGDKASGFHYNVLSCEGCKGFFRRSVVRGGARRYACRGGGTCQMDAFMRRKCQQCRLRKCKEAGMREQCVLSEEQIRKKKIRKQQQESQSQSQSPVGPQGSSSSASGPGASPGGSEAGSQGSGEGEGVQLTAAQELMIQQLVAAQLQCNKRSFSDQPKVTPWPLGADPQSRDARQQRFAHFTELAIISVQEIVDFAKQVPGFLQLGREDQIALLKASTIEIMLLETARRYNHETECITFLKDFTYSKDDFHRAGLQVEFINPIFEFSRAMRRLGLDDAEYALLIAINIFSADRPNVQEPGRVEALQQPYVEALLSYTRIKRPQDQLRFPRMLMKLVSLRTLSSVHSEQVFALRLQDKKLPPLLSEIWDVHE
hcDAF12 conf: confirmation of H. contortus DAF-12 agonists | shares compounds with hcDAF-12 act | HEK293 hcDAF-12 lit1-tk-luc reporter, luminescence; % of Δ7-dafachronic acid response | activation, % at 6.8 µM | 3,400 compounds, 61% hits | AID 743032;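 active = mean activation across triplicate tests above the threshold derived from the earlier primary screen, cut at about 5.5% in these data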
hgDAF12 ag: hgDAF-12 agonism, confirmation assay. shares compounds with hgDAF-12 ag. HEK293 GAL4-hgDAF12 luciferase reporter, agonist mode; percent of butyrate response. activation, % at 6.8 µM. 3,300 compounds, 80% hits;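 active = mean activation over triplicate wells above the hit cutoff derived from the earlier primary screen, cut at about 11% in these data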
LXR ag 2: counter-screen for DAF-12 agonists: agonists of human LXR-beta | shares compounds with hgDAF-12 ag | HEK293 Gal4-LXR luciferase reporter, 24 h | activation, % at 6.8 µM | 3,300 tested, under 10 active | AID 743051;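 active = mean activation of the triplicate above a set limit carried over from the primary screen, none filed active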
Each line names hits and unclear results; the compound was inactive in the other large screens (follow-up assays come after a bar, where shown). Sampled rows, rich in hits. Any-hit rate of the full collection: about 3.4%.

Cc1ccc(/C=C/c2ccc3cccc(O)c3n2)s1	ssDAF12 agonist 1.5, hcDAF-12 act 8.9, hgDAF-12 ag 18 (no result: APP 5'UTR act, NF-kB expr up) | LXRb hcDAF ctr inactive | hcDAF12 conf 15 | hgDAF12 ag 16 | LXR ag 2 inactive
Cc1ccc(-c2nc3cc(NC(=O)C(C)C)ccc3o2)cc1	ssDAF12 agonist 1.3, hcDAF-12 act 7.9, hgDAF-12 ag 13, APP 5'UTR act 147 | LXRb hcDAF ctr inactive | hcDAF12 conf inactive | hgDAF12 ag 15 | LXR ag 2 inactive
COc1ccc2cc(CCNC(=O)c3cc4ccccc4o3)c(=O)[nH]c2c1	none (no result: APP 5'UTR act, NF-kB expr up)
O=S(=O)(c1ccc(Cl)s1)N1CCC(c2nc3ccccc3o2)CC1	none (no result: APP 5'UTR act, NF-kB expr up)
c1ccc(-n2nnnc2SCc2cn3ccccc3n2)cc1	none
Cc1ccc2nc(-c3ccc(NC(=O)COC(=O)c4ccc(=O)[nH]c4)cc3)sc2c1	ssDAF12 agonist 1.2, hcDAF-12 act 11, hgDAF-12 ag 22, APP 5'UTR act 165, NF-kB expr up 6.5 | LXRb hcDAF ctr inactive | hcDAF12 conf 11 | hgDAF12 ag 23 | LXR ag 2 inactive
O=C(NC1=NCCS1)c1cc(Cl)ccc1Cl	none (no result: APP 5'UTR act, NF-kB expr up)
O=[N+]([O-])c1ccc(/C=C/c2ccc3ccccc3n2)cc1	ssDAF12 agonist 1.0, hcDAF-12 act 11, hgDAF-12 ag 24, APP 5'UTR act 165, NF-kB expr up 5.2 | LXRb hcDAF ctr inactive | hcDAF12 conf 9.7 | hgDAF12 ag 13 | LXR ag 2 inactive
Cc1cc(NC(=O)c2noc3c2CCCCC3)no1	none (no result: ssDAF12 agonist, hcDAF-12 act, hgDAF-12 ag)
COCCCNc1ccn2nc(-c3cccc(Cl)c3)cc2n1	hcDAF-12 act 8.5, hgDAF-12 ag 21 (no result: APP 5'UTR act, NF-kB expr up) | LXRb hcDAF ctr inactive | hcDAF12 conf 9.2 | hgDAF12 ag 21 | LXR ag 2 inactive
CC(C)C[C@H](NC1(C(=O)NCCc2c[nH]c3ccccc23)CCC1)C(=O)NCCCc1ccccc1	none (no result: APP 5'UTR act, NF-kB expr up)
COc1ccc(Nc2nc(-c3ccccc3)c3ccccc3n2)cc1	none
Cc1nn(-c2nc3ccccc3s2)c(N)c1-c1ccccc1	hcDAF-12 act 15, hgDAF-12 ag 19, NF-kB expr up 7.6 | LXRb hcDAF ctr inactive | hcDAF12 conf inactive | hgDAF12 ag 18 | LXR ag 2 inactive
Cc1ccc(NC(=O)CCS(=O)(=O)c2ccccc2)cc1C	none (no result: APP 5'UTR act, NF-kB expr up)
O=S(=O)(Nc1nc2ccccc2nc1N1CCc2ccccc2C1)c1ccc(Cl)cc1	ssDAF12 agonist 2.5, hcDAF-12 act 16, hgDAF-12 ag 20 | LXRb hcDAF ctr inactive | hcDAF12 conf 6.3 | hgDAF12 ag 24 | LXR ag 2 inactive
CN1C(=O)c2cc(NC(=O)c3ccccc3)ccc2OC[C@H]2O[C@@H](CC(=O)NCC3CC3)CC[C@@H]21	none (no result: APP 5'UTR act, NF-kB expr up)
CCOc1ccc(-n2c(SCC(=O)Nc3cccc4ccccc34)nnc2-c2ccccc2)cc1	none (no result: APP 5'UTR act, NF-kB expr up)
CC(C)NC(=O)c1cc(-c2ccc3c(c2)OCO3)on1	hcDAF-12 act 6.6, hgDAF-12 ag 14 (no result: APP 5'UTR act, NF-kB expr up) | LXRb hcDAF ctr inactive | hcDAF12 conf inactive | hgDAF12 ag 14 | LXR ag 2 inactive
Cn1c(N=NC(=O)c2ccccc2)c(O)c2ccccc21	ssDAF12 agonist 2.1, hcDAF-12 act 13, hgDAF-12 ag 21 | LXRb hcDAF ctr inactive | hcDAF12 conf 5.9 | hgDAF12 ag 16 | LXR ag 2 inactive
O=C1C(=Cc2ccc(F)cc2)CCc2ccccc21	hcDAF-12 act 7.9, hgDAF-12 ag 22 (no result: APP 5'UTR act, NF-kB expr up) | LXRb hcDAF ctr inactive | hcDAF12 conf inactive | hgDAF12 ag 17 | LXR ag 2 inactive
Cc1ccc(NC(=O)c2ccccn2)c(Br)c1	ssDAF12 agonist 3.1, hcDAF-12 act 9.9, hgDAF-12 ag 19, APP 5'UTR act 153, NF-kB expr up 6.9 | LXRb hcDAF ctr inactive | hcDAF12 conf 7.9 | hgDAF12 ag 18 | LXR ag 2 inactive
